From PubChem BioAssay (EPA / NIEHS)
Where “and” joins values, the source holds several entries; their conditions need not be identical. Equal values may be shown once. Inconclusive results are not listed. The source holds several records for some structures; these can differ, active in one and inactive in another. Calls of active or inactive are those of the source. Rule for the calls, unless noted: active = hit-call score of the fitted dose curve at least 0.9, where 1 is the maximum; inconclusive = response in the unintended direction; inactive = score below 0.9.

Tests used:
[1] = molecular target: Cellular tumor antigen p53 (Homo sapiens) (UniProt P04637); assay: TOX21_p53_BLA_p2_ratio: Tox21 HCT-116 p53 Agonism Beta-lactamase Assay, Ratio, Phase 2 (AID 2283592)
Cellular tumor antigen p53 (Homo sapiens), sequence (P04637 whole entry, looked up): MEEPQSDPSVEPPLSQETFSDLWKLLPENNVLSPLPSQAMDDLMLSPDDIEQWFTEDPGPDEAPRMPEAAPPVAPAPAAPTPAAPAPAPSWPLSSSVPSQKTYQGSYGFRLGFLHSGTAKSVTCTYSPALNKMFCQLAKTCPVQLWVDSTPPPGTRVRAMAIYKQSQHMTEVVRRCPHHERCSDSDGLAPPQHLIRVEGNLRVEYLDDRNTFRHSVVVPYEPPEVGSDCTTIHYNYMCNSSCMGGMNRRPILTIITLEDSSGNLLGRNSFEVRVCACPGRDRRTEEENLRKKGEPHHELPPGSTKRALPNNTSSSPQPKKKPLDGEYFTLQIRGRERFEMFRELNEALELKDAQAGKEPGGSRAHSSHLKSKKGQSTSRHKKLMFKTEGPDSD
How it was run: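 In this cell-based reporter format, HCT116 cells were dosed with chemicals delivered from DMSO by 217-fold dilution and incubated 16 h at 37C. Emission at 460 and 530 nm after 2 h CCF4-AM loading provided the ratio, fitted upward versus DMSO.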

[2] = molecular target: Cellular tumor antigen p53 (Homo sapiens) (UniProt P04637); assay: TOX21_p53_BLA_p3_ratio: Tox21 HCT-116 p53 Agonism Beta-lactamase Assay, Ratio, Phase 3 (AID 2283596)
How it was run: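 HCT116 p53-bla cells (4000/well) given compound in DMSO (217-fold dilution) after 5 h, incubated 16 h at 37C. CCF4-AM substrate 2 h at room temperature; 460/530 nm emission ratio, gain fitted against DMSO.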

[3] = molecular target: Cellular tumor antigen p53 (Homo sapiens) (UniProt P04637); assay: TOX21_p53_BLA_p5_ratio: Tox21 HCT-116 p53 Agonism Beta-lactamase Assay, Ratio, Phase 5 (AID 2283599)
How it was run: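 Beta-lactamase reporter ratio (blue 460 nm over green 530 nm, 405 nm excitation) after 2 h CCF4-AM loading, in HCT-116 cells exposed 16 h at 37 C to compounds pinned at 217-fold dilution. Increases relative to DMSO baseline scored.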

[4] = molecular target: Cellular tumor antigen p53 (Homo sapiens) (UniProt P04637); assay: TOX21_p53_BLA_p4_ratio: Tox21 HCT-116 p53 Agonism Beta-lactamase Assay, Ratio, Phase 4 (AID 2283601)
How it was run: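 Signal is the blue/green (460nm/530nm) ratio of cleaved versus uncleaved CCF4-AM substrate, read after 2 h substrate loading. Cells were HCT116 carrying the p53-responsive beta-lactamase reporter, dosed 16 h at 37C, 5% CO2; CellTiter-Glo measured in parallel.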

[5] = TOX21_p53_BLA_p5_viability: Viability Assessment in the Tox21 HCT-116 p53 Agonism Beta-lactamase Assay, Phase 5 (AID 2283600)
How it was run: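 Compounds, pinned from DMSO at 217-fold dilution, were left on the cells for 16 h. The viability endpoint was ATP content measured by CellTiter-Glo luminescence, where falling signal reflects cytotoxicity.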

[6] = STM_H9_OrnCyssISnorm_ratio: Stemina devTOX quickPredict H9 human embryonic stem cell (hESC)-based Assay for Ornithine (ORN):Cystine (CYSS) Ratio (AID 2283714)
How it was run: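 Steps: H9 hESCs in pluripotent state dosed 72h, medium plus compound renewed every 24h; conditioned medium from the final 24h deproteinized in 40% acetonitrile; ORN and CYSS quantified by UPLC-HRMS with C13 spike-ins; ratio relative to vehicle.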

[7] = system: Thyroperoxidase (TPO), gene 54314; assay: CCTE_Simmons_AUR_rTPO: CCTE's Amplex UltraRed Assay for Thyroperoxidase (TPO) Inhibition, Simmons Lab (AID 2283662);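 for AC50: potency for loss of signal meaning inhibition of peroxidase activity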
How it was run: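 Endpoint is decreased Amplex UltraRed fluorescence after a 30-min, 37C reaction of rat thyroid microsomes with 300 uM H2O2. Eight test concentrations (5 nM–87.5 uM final) in 0.5% DMSO, three biological replicates each.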

[8] = CCTE_Simmons_CellTiterGLO_HEK293T: Viability Assessment in CCTE's Assays for Thyroperoxidase (TPO) Inhibition, Simmons Lab (AID 2283665)
How it was run: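 HEK293T cells in DMEM with 1% FBS were dosed with 8 concentrations (5 nM–87.5 uM final, 0.5% DMSO) for 24 hr at 37C; ATP content was read by CellTiter-Glo luminescence, loss-of-signal versus DMSO, three biological replicates.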

[9] = molecular target: Luciferin 4-monooxygenase (Photinus pyralis) (UniProt P08659); assay: CCTE_Simmons_QuantiLum_inhib_2: CCTE's Firefly Luciferase Inhibition Assay, Simmons Lab (AID 2283767);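 for AC50: potency for inhibitors that lower luciferase luminescence relative to DMSO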
Luciferin 4-monooxygenase (Photinus pyralis), sequence (P08659 whole entry, looked up): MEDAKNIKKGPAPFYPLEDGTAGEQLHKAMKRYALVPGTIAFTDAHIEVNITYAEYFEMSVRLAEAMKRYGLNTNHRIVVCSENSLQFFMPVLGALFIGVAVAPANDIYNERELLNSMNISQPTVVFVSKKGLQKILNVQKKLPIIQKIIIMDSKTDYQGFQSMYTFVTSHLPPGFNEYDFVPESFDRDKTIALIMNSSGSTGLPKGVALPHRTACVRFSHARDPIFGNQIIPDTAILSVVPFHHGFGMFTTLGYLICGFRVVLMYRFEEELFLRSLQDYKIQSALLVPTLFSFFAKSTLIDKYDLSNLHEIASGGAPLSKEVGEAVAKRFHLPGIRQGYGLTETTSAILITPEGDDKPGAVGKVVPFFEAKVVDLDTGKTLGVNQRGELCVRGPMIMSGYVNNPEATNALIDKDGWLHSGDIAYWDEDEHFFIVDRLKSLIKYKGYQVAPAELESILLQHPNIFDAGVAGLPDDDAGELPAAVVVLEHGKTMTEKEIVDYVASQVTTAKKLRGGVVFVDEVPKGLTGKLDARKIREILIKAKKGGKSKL
How it was run: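 Recombinant firefly luciferase (5 ng/well, 200 mM potassium phosphate with 1 mg/ml BSA) was exposed to 8 concentrations from 5 nM to 87.5 uM (final, 0.5% DMSO) for 30 min at 37C in the dark. Loss of luminescence versus DMSO was read after injecting D-luciferin/ATP-analogue reagent.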

[10] = TOX21_p53_BLA_p4_viability: Viability Assessment in the Tox21 HCT-116 p53 Agonism Beta-lactamase Assay, Phase 4 (AID 2283597);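 note: hits lower the luminescence signal meaning cytotoxicity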
How it was run: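 We seeded HCT116 p53 reporter cells at 4000/well and waited 5 h. We then added compounds in DMSO at a 217-fold dilution and incubated for 16 h. Viability was read as CellTiter-Glo luminescence after 30 min at RT.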

[11] = ACEA_AR_agonist_AUC_viability: ACEA Biosciences xCELLigence Real-Time Cell Analysis on Androgen Receptor Agonism for Viability (AID 2283775);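 for AC50: viability read 80 hours after compound addition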
How it was run: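 Read-out is area under the impedance curve at 80 h post-dose in 22Rv1 cells, with DMSO as baseline and signal loss taken as reduced viability. Compounds ran in duplicate from 100 uM final.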

[12] = ACEA_AR_antagonist_AUC_viability: ACEA Biosciences xCELLigence Real-Time Cell Analysis on Androgen Receptor Antagonism for Viability (AID 2283776);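 note: 22Rv1 human prostate cancer cells growing on impedance electrode plates; area under impedance growth curve at 80 h after dosing as viability; hits lower the growth signal relative to DMSO meaning cytotoxicity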
How it was run: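 Viability endpoint from label-free cell-index monitoring: 22Rv1 cultures treated with an eight-point 1:4 dilution series starting at 100 uM final, AUC at 80 h fitted against DMSO.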

[13] = TOX21_p53_BLA_p3_viability: Viability Assessment in the Tox21 HCT-116 p53 Agonism Beta-lactamase Assay, Phase 3 (AID 2283593);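 note: cells exposed to compound for 16 h before reading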
How it was run: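 Cellular ATP was quantified by CellTiter-Glo luminescence, read after 30 min at room temperature. Beforehand, HCT116 cells (4000/well) received compound 5 h post-seeding, 217-fold diluted from DMSO, then incubated 16 h at 37C.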

[14] = CEETOX_H295R_MTT_cell_viability: Viability Assessment in the CeeTox HT-H295R MTT Assay (AID 2283718; active = hit-call score of the fitted dose curve at least 0.9, where 1 is the maximum; inactive = score below 0.9)
How it was run: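 MTT reduction (0.5 mg/ml, 4 h at 37 C; absorbance at 570 and 650 nm) gave viability as background-corrected percent change versus controls. H295R cells had 48 h forskolin (10 uM) prestimulation, then 48 h chemical exposure at 0.1% DMSO.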

Measured: AC50

CC(C)COC(=O)C=Cc1ccccc1
inactive: [1] | [2] | [3] | [4]

O=C1CCCCCCCCCCC(=O)OCCO1
inactive: [1] | [2] | [3] | [5] | [4] | [6]

CCN(CCO)c1cccc(C)c1
inactive: [1] | [2] | [3]

O=C(c1ccccc1)c1ccc(O)c(O)c1O
active: [7] 2.12 µM
inactive: [1] | [2] | [3] | [4] | [8] | [9]

CCC(=O)Oc1ccc(/C(CC)=C(\CC)c2ccc(OC(=O)CC)cc2)cc1
active: [1] 6.81 µM | [2] 16.4 µM | [3] 5.08 µM
inactive: [5] | [4]

CCOC(=O)NNc1nncc2ccccc12
inactive: [1] | [2] | [3] | [4]

CC(=O)c1ccc[nH]1
inactive: [1] | [2] | [10] | [3] | [4]

COc1ccc([C@@H]2CC(=O)c3c(O)cc(O[C@@H]4O[C@H](CO[C@@H]5O[C@@H](C)[C@H](O)[C@@H](O)[C@H]5O)[C@@H](O)[C@H](O)[C@H]4O)cc3O2)cc1OC
inactive: [1] | [2] | [10] | [3] | [5]

CCO[Si](C)(OCC)OCC
inactive: [1] | [2] | [3] | [5] | [4] | [11] | [12]

CC(C)CC(O)Cc1ccccc1 (stereo unspecified)
inactive: [1] | [2] | [10] | [3] | [4]

CCCOCCOCCOCCO
inactive: [1] | [2] | [10] | [3] | [4]

CC=CC(=O)N(CC)c1ccccc1C
inactive: [1] | [2] | [10] | [3] | [4]

c1ccc(-c2ccccn2)nc1
inactive: [1] | [2] | [10] | [3] | [4]

c1ccc2c(c1)ccc1cc3c(ccc4ccccc43)cc12
active: [9] 0.105 µM | [11] 0.341 µM | [12] 0.287 µM
not listed: [6] | [13] | [14]
inactive: all other assays above

CN(C)CCCN(C)C
inactive: [1] | [2] | [3] | [4]

CO[Si](OC)(OC)c1ccccc1
inactive: [1] | [2] | [10] | [4]

Cc1cnc(NC(=O)C2=C(O)c3ccccc3S(=O)(=O)N2C)s1
inactive: [1] | [2] | [3] | [4]

O=C(OCC1CCC2OC2C1)C1CCC2OC2C1 (stereo unspecified)
active: [11] 9.05 µM
inactive: [1] | [2] | [10] | [3] | [5]

NC(CO)(CO)CO
inactive: [1] | [2] | [10] | [3] | [5] | [4]

O=C(Cl)c1cc(C(=O)Cl)cc(C(=O)Cl)c1
inactive: [1] | [2] | [10] | [3] | [5]

COC(=O)c1cc(Cl)ccc1[N+](=O)[O-]
inactive: [1] | [2] | [3] | [4]

Cc1cc(C)c(C)cc1C
inactive: [1] | [2] | [3] | [5] | [4]

CC1=NN(c2cc(S(=O)(=O)O)ccc2Cl)C(=O)C1N=Nc1ccccc1 (stereo unspecified)
inactive: [1] | [2] | [10] | [3] | [4] | [11] | [12]

Cc1ccc(C(C)(C)C)cc1
inactive: [1] | [2] | [3] | [5] | [4] | [11]

C(=CC=Nc1ccccc1)C=CNc1ccccc1
inactive: [13] | [2] | [10] | [3] | [5]

C=CC(C)(CCC=C(C)C)OC(=O)C(C)C (stereo unspecified)
inactive: [1] | [3] | [4]

OC1CCCCCCCCCCC1
inactive: [13] | [2] | [10] | [3] | [4] | [11] | [12]

CC(C)(Oc1ccc(C2CC2(Cl)Cl)cc1)C(=O)O (stereo unspecified)
inactive: [13] | [2] | [10] | [3] | [5] | [4]

C=C[Si](C)(C)O[Si](C)(C)C=C
inactive: [1] | [2] | [11] | [12]

CC(C)(C)c1ccc(OC(=O)c2ccccc2O)cc1
inactive: [1] | [10] | [4]
active: [11] 0.106 µM | [12] 0.0777 µM

CCCCCCCCCCCCCCCC[N+](C)(C)CC
active: [13] 65.4 µM and 35.3 µM | [2] 44.5 µM and 30.8 µM | [10] 73.7 µM and 30.9 µM | [3] 71.2 µM and 24.6 µM | [5] 74.8 µM and 18.2 µM | [4] 70.4 µM

CCCCC(CC)CCC(CC(C)C)OS(=O)(=O)O (stereo unspecified)
inactive: [13] | [2] | [10] | [3] | [5] | [4] | [12]
active: [11] 4.29 µM

O=[N+]([O-])C1(Br)COCOC1
inactive: [13] | [2] | [10] | [3] | [4]

CCc1nccnc1C
inactive: [1] | [10] | [5]

CCN(CC#N)c1cccc(C)c1
inactive: [1] | [10] | [3] | [4]

CNC(=S)N(C)C
inactive: [13] | [2] | [10] | [3] | [4]

C#CC1(O)CC[C@H]2[C@@H]3CCC4=CCCC[C@@H]4[C@H]3CC[C@@]21C (stereo partly specified)
inactive: [13] | [5] | [14]
active: [13] 83.3 µM | [2] 86.1 µM | [10] 55.7 µM | [3] 86.1 µM | [5] 46.1 µM | [4] 84.8 µM

O=C(Nc1cccc(C(F)(F)F)c1)c1cc(Br)cc(Br)c1O
active: [13] 429 nM and 1.04 µM | [2] 306 nM and 746 nM | [10] 1.82 µM and 1.7 µM | [3] 1.07 µM and 7.71 µM | [4] 3.52 µM and 8.65 µM

CC(C)(c1cc(Br)c(OCCO)c(Br)c1)c1cc(Br)c(OCCO)c(Br)c1
active: [13] 55 µM | [2] 19.9 µM | [10] 53.1 µM | [3] 40.1 µM | [5] 60.1 µM | [4] 50.1 µM

OCCNCc1ccccc1
inactive: [13] | [2] | [10] | [3]

CCCCC/C=C\CCC=O
inactive: [13] | [2] | [10] | [3] | [4] | [14] | [12]
active: [11] 16.6 µM

NC(=O)N=NC(N)=O
inactive: [1] | [10] | [3] | [5] | [4] | [11]
active: [12] 4.59 µM

O=C(O)c1ccccc1Nc1cccc(C(F)(F)F)c1
inactive: [13] | [2] | [3] | [5] | [4]
active: [10] 22.7 µM and 23 µM | [3] 46.1 µM | [4] 39.5 µM
